Assay outcomes from PubChem.
RORg inh: inhibitors of mouse ROR gamma transcriptional activity | P51450 | Drosophila S2 Gal4-RORgamma UAS-luciferase reporter, 20 h | Potency, µM (doses to about 53.6 µM), without a hit: at the top dose activity change, negative = inhibition, usual class: inhibitors | 310,000 compounds, 5.4% hits; also: potency is read from the fitted curve at half-maximal effect; nearly all actives have a fitted effect of over 60% in size
Target sequence (P51450 whole entry, looked up, the tested form may be a part): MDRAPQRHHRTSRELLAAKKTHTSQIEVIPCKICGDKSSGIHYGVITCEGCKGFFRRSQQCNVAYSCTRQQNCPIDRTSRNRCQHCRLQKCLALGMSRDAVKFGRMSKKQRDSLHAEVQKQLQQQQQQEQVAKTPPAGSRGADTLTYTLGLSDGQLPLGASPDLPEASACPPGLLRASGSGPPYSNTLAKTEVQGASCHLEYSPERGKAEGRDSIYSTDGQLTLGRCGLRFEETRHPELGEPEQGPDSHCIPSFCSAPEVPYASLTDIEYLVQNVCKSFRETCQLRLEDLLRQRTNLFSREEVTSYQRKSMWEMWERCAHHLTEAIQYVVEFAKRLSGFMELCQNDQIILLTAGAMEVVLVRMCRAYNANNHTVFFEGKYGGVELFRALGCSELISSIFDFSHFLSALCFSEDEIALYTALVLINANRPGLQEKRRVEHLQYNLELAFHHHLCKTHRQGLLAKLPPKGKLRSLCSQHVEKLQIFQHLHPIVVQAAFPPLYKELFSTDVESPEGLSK
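Stably transfected Drosophila Schneider cells are the test system, with ROR gamma fused to Gal4 and luciferase under UAS control; luminescence is read after 20 hr of 700 uM copper sulfate induction at ambient temperature.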
ELG1 repair inh: inhibitors of ELG1-dependent DNA repair in HEK293T cells; HEK293T ELG1-luciferase reporter, luminescence, 16 h; DNA damage induced by 5-fluorouridine; Potency, µM (top dose mostly 46.1 µM), for the others: top-dose activity change, negative = inhibition, actives largely listed as inhibitors; 330,000 compounds, 2.3% hits; also: potency is read from the fitted curve at half-maximal effect; nearly all actives have a fitted effect of over 55% in size
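Luminescence from the luciferase reporter, measured 30 min after ONE-Glo reagent at room temperature, was the read-out. Beforehand, 2,000 cells per well were exposed for 16 hr at 37 °C to 5-fluorouridine together with compound or vehicle.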
FBPA coupling cs: coupling enzyme interference in Giardia aldolase counter-screen. coupling enzyme system counterscreen, AmpLite Red fluorescence. activity change, negative = inhibition, % at 58.2 µM, hits read low. 290,000 compounds, 0.67% hits; in the data active = activity change below about -30%
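Counterscreen of the coupled detection system alone, without aldolase: glyceraldehyde-3-phosphate coupling enzymes plus AmpLite Red readout. Compounds at 57.5 uM final, 10 min RT preincubation, 20 min RT reaction, fluorescence 525/598 nm.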
Gal4-VP16 FLuc: Gal4-VP16 reporter inhibition counter-screen. 310,000 compounds, 3.5% hits. Potency, µM (doses to about 53.6 µM), for inactives: at the highest dose activity, negative = inhibition, actives largely listed as inhibitors. AID 2546. Drosophila S2 Gal4-VP16 UAS-luciferase, luminescence, 20 h;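 also: Gal4-VP16 expression switched on by copper sulfate through the metallothionein promoter; potency is read from the fitted curve at half-maximal effect; nearly all actives have a fitted effect of over 50% in size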
TSHR antagonist: antagonists of human thyroid stimulating hormone receptor; 330,000 compounds, 0.2% hits; TSHR-expressing cells, TSH-stimulated cAMP HTRF, 2 h; stronger effect = lower value; P16473; activity change, negative = inhibition, % at 11.5 µM;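 active = activity change below a set negative limit, meaning inhibition stronger than a set level, cut at about -70% in these data; inconclusive = activity change between two set negative limits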
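Competitive HTRF cAMP read-out (cryptate anti-cAMP antibody, cAMP-d2; 30 min, room temperature) in freshly harvested TSHR cells. Compounds added before TSH at EC80 (4nM final), followed by 2 hours' incubation at 37 deg C.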
* = called active by the depositor; [ ] = remark or other dose. Sampled rows, rich in hits. Any-hit rate of the full collection: about 8%. Unless noted, calls follow the shape of the dose curve; as a rule, active = well fitted curve in the direction sought with a large enough effect; inconclusive = small, poorly fitted or top-dose-only effect, or another doubt; inactive = no such curve, though single readings can be large; an effect the other way counts as inactive or inconclusive. % is scaled to controls: 0 for no effect and ±100 for the full control effect.

Screening Cc1ccc([N+](=O)[O-])cc1N=C1C(=O)Nc2ccccc21 returned RORg inh 13%, ELG1 repair inh inconclusive, FBPA coupling cs 3, Gal4-VP16 FLuc 2% and TSHR antagonist 1.
For CCCc1nc(SCC(=O)Nc2nnc(SCC)s2)c2c(=O)n(C)c(=O)n(C)c2n1 the results were RORg inh -4%, ELG1 repair inh 14%, FBPA coupling cs 5, Gal4-VP16 FLuc 1% and TSHR antagonist -1.
Cc1c(-c2ccc(Cl)cc2Cl)nc2ccccc2c1C(=O)NCCN1CCOCC1 was read as RORg inh 2%, ELG1 repair inh 18%, FBPA coupling cs -2, Gal4-VP16 FLuc -1% and TSHR antagonist -10.
`COCCCN(C(=S)Nc1cc(C)cc(C)c1)C(C)c1ccncc1` (stereo unspecified) gave RORg inh 13µM*, ELG1 repair inh 16%, FBPA coupling cs 0, Gal4-VP16 FLuc inconclusive and TSHR antagonist 9.
`CCC(C)NC(=O)c1cc(-c2ccc3c(c2)OCO3)on1` (stereo unspecified) gave RORg inh inconclusive, ELG1 repair inh inconclusive, FBPA coupling cs -2, Gal4-VP16 FLuc inconclusive and TSHR antagonist 4.
For COc1cc(/C=C2/SC(=S)N(CC(=O)O)C2=O)ccc1OCC(=O)Nc1ccc(C)c(C)c1 the results were RORg inh 21%, ELG1 repair inh 7%, FBPA coupling cs 9, Gal4-VP16 FLuc -7% and TSHR antagonist 15.
Screening COC(=O)[C@@]1(C)C=C[C@@H](Cc2ccccc2)N1C(=O)c1ccccc1 returned RORg inh 41%, FBPA coupling cs 2 and Gal4-VP16 FLuc -2%.
O=C(c1ccco1)N1CCN(Cc2cc(=O)oc3cc(O)ccc23)CC1 was read as ELG1 repair inh 1% and TSHR antagonist -6.
Screening CCC(C)N(C(=O)CSc1nnc(-c2ccco2)n1C)C1CCS(=O)(=O)C1 (stereo unspecified) returned ELG1 repair inh -10% and TSHR antagonist 0.
For CCOC(=O)C1=C(C)Nc2nnnn2C1c1c[nH]c2ccccc12 (stereo unspecified) the results were RORg inh 49%, ELG1 repair inh -7%, FBPA coupling cs -18, Gal4-VP16 FLuc 22µM* and TSHR antagonist 17.
CC1=C(n2nnc3ccccc32)C(c2ccccc2)C(C#N)=C(N)O1 (stereo unspecified) was read as RORg inh -43%, ELG1 repair inh 26%, FBPA coupling cs -42*, Gal4-VP16 FLuc 19% and TSHR antagonist 4.
CCCCOC(=O)C1=C(C)NC(=O)NC1c1cccc([N+](=O)[O-])c1 (stereo unspecified) was read as RORg inh inconclusive, ELG1 repair inh 6.5µM*, FBPA coupling cs 0, Gal4-VP16 FLuc 0% and TSHR antagonist 6.
`O=S(=O)(c1cc(Cl)ccc1Cl)N1CCN(c2ccccn2)CC1` gave RORg inh -1%, ELG1 repair inh -15%, FBPA coupling cs 0, Gal4-VP16 FLuc 8% and TSHR antagonist -2.
Screening CCCCCN=Cc1c(C)[nH]n(-c2nc3ccccc3s2)c1=O returned RORg inh 10µM*, ELG1 repair inh inconclusive, FBPA coupling cs 5, Gal4-VP16 FLuc inconclusive and TSHR antagonist 23.
For C=CCN=c1scc(-c2ccc(F)cc2)n1/N=C/c1ccccn1 the results were RORg inh 8.9µM*, ELG1 repair inh inconclusive, FBPA coupling cs -6, Gal4-VP16 FLuc 11µM* and TSHR antagonist -36.
COc1ncc2nc(-c3cn(C)c4ccccc34)c(=O)n(C[C@H]3CCCO3)c2n1 was read as RORg inh -11%, FBPA coupling cs 3 and Gal4-VP16 FLuc -3%.
`O=C(COc1ccc(Cl)cc1)Nc1cc2c3c(c1)CC(=O)N3CCC2` gave ELG1 repair inh -10% and TSHR antagonist 0.
COC(=O)c1ccccc1NC(=S)NC(NC(=O)COc1ccccc1)C(Cl)(Cl)Cl (stereo unspecified) was read as RORg inh 5.6µM*, ELG1 repair inh 0%, FBPA coupling cs 0, Gal4-VP16 FLuc inconclusive and TSHR antagonist 4.
COc1cc(C=O)ccc1OCc1ccccc1Br was read as RORg inh 10µM*, ELG1 repair inh inconclusive, FBPA coupling cs 2, Gal4-VP16 FLuc 11µM* and TSHR antagonist 0.
